Screening results: PubChem, National Center for Advancing Translational Sciences (NCATS)
Sampled rows, rich in hits. Any-hit rate of the full collection: about 19%.
HT1080 IDH1KD tx = toxicity to HT-1080 IDH1 knockdown cells (counter line). HT-1080 IDH1 knockdown viability, ATP luminescence, 48 h. Potency, µM (titrated, usually from 46.1 µM), usual class: cytotoxic. actives 2% (n = 360,000). AID 686971
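Luminescent ATP read-out (CellTiter-Glo, 10 min at room temperature) after 48 h compound exposure at 37 °C gave viability of IDH1-knockdown HT-1080 cells. Activity was normalised to DMSO and cell-free wells, then fitted as concentration-response curves.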
IL1B secr inh = inhibitors of inflammasome signaling (IL-1 beta secretion) | THP-1 LPS/ATP IL-1B secretion, AlphaLISA, 16 h; hits give low values | activity change, % at 57.5 µM | actives 4.7% (n = 360,000); in the data active means activity change below about -50%; inconclusive means mostly about -30% to -49%
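Secreted IL-1B measured by AlphaLISA bead assay after 16 h compound exposure of THP-1 cells; compounds (final up to 57.5 uM) added 1 h before LPS (250 ng/mL) and ATP (1.25 mM) stimulation; lower signal means less secretion.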
HT1080-NT tox = kills 2HG-producing HT-1080-NT fibrosarcoma cells. HT-1080-NT fibrosarcoma viability, CellTiter-Glo ATP luminescence, 48 h. Potency, µM (series often up to 46.1 µM), most hits filed as cytotoxic. actives 1.6% (n = 360,000);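 further: NT is the 2HG producing partner of a matched IDH1 knockdown line; nearly all actives have a fitted effect of over 55% in size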
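Viability by CellTiter-Glo luminescence after 48 h compound exposure at 37C of HT-1080-NT cells (750/well, RPMI, 5% FBS). % activity scaled between DMSO wells and medium-only wells, then curve-fitted and categorized by curve class.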
TDP1 cell noCPT = qHTS for Inhibitors of human tyrosyl-DNA phosphodiesterase 1 (TDP1): qHTS in cells in absence of CPT | DT40 Tdp1-/- hTDP1 cells, no CPT, ATP luminescence, 48 h | Potency, µM (series often up to 46.2 µM), most hits filed as inhibitors | actives 15% (n = 420,000); further: nearly all actives have a fitted effect of over 55% in size
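Stably hTDP1-transfected Tdp1-null chicken DT40 cells were treated with library compounds minus camptothecin and grown for at least 48 hr at 37 °C, after which cellular ATP was quantified by luminescence.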
DT40 TDP1 CPT = growth inhibition of DT40 Tdp1-/-;hTDP1 cells with camptothecin (screen for TDP1 inhibitors). chicken DT40 Tdp1-/-;hTDP1 cells + 20 nM CPT, ATP luminescence, 48 h. actives 12% (n = 420,000). Potency, µM (highest dose often 46.2 µM), most hits filed as inhibitors. AID 686979; further: nearly all actives have a fitted effect of over 55% in size
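Chicken DT40 Tdp1-/- cells complemented with human TDP1, 400 cells/well, exposed to compounds plus 20 nM camptothecin for at least 48 h at 37 C; viability read as ATP content by CellTiter-Glo luminescence.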
Numbers stand for hits; 0 = inactive; ? = inconclusive; - = not tested or not shown; ! = not active in a repeat. Unless noted, the call rests on the fitted dose curve; in most records, active means well fitted curve in the direction sought with a large enough effect; inconclusive means small, poorly fitted or top-dose-only effect, or another doubt; inactive means no such curve, though single readings can be large; an effect the other way counts as inactive or inconclusive.

SMILES	HT1080 IDH1KD tx	IL1B secr inh	HT1080-NT tox	TDP1 cell noCPT	DT40 TDP1 CPT
O=C1N=C(N2CCC(Cc3ccccc3)CC2)S/C1=C/c1cn[nH]c1-c1ccccc1	0	?	0	16µM	?
COc1cc(C(=O)C(=O)N2CCC(Cc3ccccc3)CC2)cc2ccccc12	0	0	0	23.1µM	16.4µM
COc1ccc(OCc2nnc(SCC(=O)Nc3ccccc3Cl)o2)cc1	0	0	0	0	0
CCCCS/C(N)=N/N=C/c1cc(C)ccc1O	?	0	?	5.2µM	4.1µM
CN1C/C(=C\c2ccc(N3CCOCC3)cc2)C(=O)/C(=C/c2ccc(N3CCOCC3)cc2)C1	?	-103	?	21µM	?
Cc1cc(C)c(NC(=O)CCn2nnc3ccccc32)c(C)c1	0	0	0	0	0
Cc1ccccc1/C=C\c1nc2ccccc2c(=O)n1Cc1ccccc1	0	?	0	?	?
Cc1ccc(CN(Cc2ccco2)C(=O)c2cccc(C)c2)cc1	-	-	-	16µM	15µM
CS(=O)(=O)c1ccc(C(=O)OCC(=O)Nc2cccnc2Cl)cc1[N+](=O)[O-]	?	-96	0	8.2µM	6.5µM
Cc1nnc(SCC(=O)N2CCC(c3noc4ccc(F)cc34)CC2)s1	0	0	0	?	?
CCc1ccccc1NC(=S)N1CCN(c2ccccn2)CC1	0	0	0	0	0
COc1ccc(-n2nnnc2SCC(=O)Nc2ccc3c(c2)OCCO3)cc1OC	0	0	0	9.2µM	?
CCOC(=O)c1cccc(NC(=O)N2CC=C(c3c[nH]c4ccccc34)CC2)c1	-	-	-	20.6µM	?
Cc1ccc(NC(=O)c2cccc3c2-c2ccccc2C3=O)cc1C	0	0	0	?	?
COC1C(OC(=O)/C=C/C=C/C=C/C=C/C(=O)O)CCC2(CO2)C1C1(C)OC1CC=C(C)C (stereo not drawn) (tested in a mixture with another compound)	?	0	0	-	-
C/C(CC(=O)NCc1ccccc1Cl)=N/NC(=O)c1ccccn1	0	0	0	0	0
Cc1[nH]c2ccccc2c1N=Nc1ccc(F)cc1	?	?	21µM	?	?
NC(=O)c1ccc(NC(=O)COc2cccc3c2CCNC3=O)cc1	0	0	0	0	0
Cc1c(C(=O)Nc2ccc(F)c(Cl)c2)oc2ccc(S(=O)(=O)N(C)C3CCCCC3)cc12	-	-	-	15µM	23µM
C[C@@H](CN1CCC(Cc2ccccc2)CC1)[C@@H](O)c1ccc(O)cc1	0	0	0	7.3µM!	23µM
COc1ccc([C@H]2C[C@H](O)[C@@H](n3cc(C4CC4)nn3)CN2C(=O)c2cccs2)cc1	0	0	0	0	0
CC1(C)C([N+](=O)[O-])C(c2ccccc2O)NC(c2ccccc2O)C1[N+](=O)[O-] (configuration not stated)	0	0	0	?	0
Fc1ccc(NC(=S)NN=Cc2ccccc2Cl)cc1	0	0	0	3.26µM	2.31µM
COc1ccc(N2CCN(c3oc(COc4ccccc4)nc3C#N)CC2)cc1	0	0	0	?	?
CCOc1ccc(S(=O)(=O)N(C)c2ccc(OCC(=O)NCCc3ccc(OC)cc3)cc2)cc1	0	0	0	23µM	21µM
SMILES	HT1080 IDH1KD tx	IL1B secr inh	HT1080-NT tox	TDP1 cell noCPT	DT40 TDP1 CPT
COc1ccc(-c2[nH]ncc2CN2CCC(OCc3cccnc3)CC2)c(F)c1	0	0	0	0	0
CC(C)(C)c1ccc(CC(=O)N2CCC2(C)C(=O)Nc2cccc3c2CCCC3)cc1 (configuration not stated)	?	0	?	?	?
Cc1cc(=O)[nH]c(N/N=C/c2ccccc2C(F)(F)F)n1	0	0	0	?	0
CCSc1ccc([C@@H]2[C@H]3C(=O)N(CC)C(=O)[C@H]3[C@]3(C(=O)OC)CCCCN23)cc1	0	0	0	23µM	?
CC(OC(=O)c1ccccc1)C(=O)NCCC1=CCCCC1 (configuration not stated)	0	0	0	0	0
Cc1ccc(C(=O)NNC(=S)NC(=O)c2ccccc2)cc1	?	0	?	16µM	18µM
N=C(N)c1ccc(OCCCOc2ccc(C(=N)N)cc2Br)c(Br)c1	-	-	-	3.8µM	4.7µM
C[C@H](CO)N1C[C@H](C)[C@H](CN(C)C(=O)Nc2ccc(F)cc2)OCc2cnnn2CCCC1=O	0	0	0	0	0
CCCSc1nnc(NC(=O)Nc2ccc(F)cc2)s1	12µM	0	?	21µM	21µM
COc1cccc(C(=O)N2CCC[C@H]2C(=O)N2CCC[C@H]2C(=O)NCc2ccc(F)cc2F)c1	0	0	0	?	0
O=C(CC1(C(F)(F)F)OCCO1)Nc1ccc2c(c1)OCO2	0	0	0	0	0
CCOC(=O)C1=C(C)OC(=Cc2ccccc2)C1=O	0	0	0	0.0092µM	0
CCOC(=O)N1CCN(Cc2nc3c(c(=O)n(C)c(=O)n3C)n2Cc2cccc(C)c2)CC1	0	0	0	?	0
CC(C)=CC(O)C/C(C)=C/COc1ccc2ccc(=O)oc2c1 (configuration not stated)	?	?	23µM	9.2µM	7.3µM
COC(=O)c1ccc2nc(C)cc(Nc3ccc(O)cc3)c2c1	-	-	-	15µM	21µM
CCc1ccc(NC(=O)CS(=O)CC(=O)Nc2ccc(-n3cnnn3)c(C)c2)cc1 (configuration not stated)	0	0	0	0	0
CC(C)CC1NC(=O)N(Cc2cc(=O)n3ccsc3n2)C1=O (configuration not stated)	0	0	0	0	0
Cc1cccc(C)c1NC(=S)NCCc1ccc(O)c(O)c1	0	0	0	13µM	16µM
CC(=O)Nc1ccc(NC(=O)COC(=O)CCNS(=O)(=O)c2c(Cl)cccc2Cl)cc1	0	0	0	0	0
CCOC(=O)c1cccc(NC(=O)CC2C(=O)N(c3ccc(OC)cc3)C(=O)N2C2CCCC2)c1 (configuration not stated)	-	-	-	23µM	23µM
COc1ccc(Nc2ncnc3sc(C)cc23)c(OC)c1	0	0	0	?	0
NC(c1ccccc1)c1csc(Nc2ccc(C(F)(F)F)cn2)n1 (configuration not stated)	?	?	?	13µM	?
